These results are taken from PubChem BioAssay (NCI).

What all share (experiment): NCI-60 one-dose screen, 48 h (100 = growth as untreated, 0 = no growth, -100 = all killed)
Details in all cases: 10 µM unless noted

For assay [1], the system named is SR leukemia.
Assay [2] deals with RPMI-8226 leukemia.
Assay [3] has as its system OVCAR-8 ovarian.
The test system of assay [4] is OVCAR-5 ovarian.
For assay [5], the system named is OVCAR-4 ovarian.
In assay [6] the test system is SK-OV-3 ovarian.
Assay [7] relates to IGROV1 ovarian.
The subject of assay [8] is OVCAR-3 ovarian.
In assay [9] the test system is HS 578T breast.
The test system of assay [10] is NCI/ADR-RES ovarian.
Assay [11] relates to T-47D breast.
Assay [12] relates to BT-549 breast.
For assay [13], the system named is MDA-MB-435 melanoma.
Assay [14] concerns SW-620 colon.
In assay [15] the test system is MCF7 breast.
Assay [16] relates to HCT-116 colon.
The subject of assay [17] is HCC-2998 colon.
Assay [18] has as its system KM12 colon.

The panel holds about 83,000 compounds, 20% with a hit somewhere; the sample as a whole holds those more often.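 Plates (96-well) were seeded with cells, treated with compound at one concentration, and incubated for 48 hours before percent growth was determined.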 Values without a mark were called inactive. Activity calls are given as the source filed them. Rule for the calls: active = growth percent below 10; inactive = the rest.

With `CCCC(O)Cn1ncc(C(=O)OCC)c1NC(=O)NCc1ccccc1F` (stereo unspecified), the growth in assay [1] is 93.5%; in assay [2], 67.4%; in assay [3], 89.9%; in [4], 108%; in assay [5], 87.1%; in assay [6], 102%. Moreover, the growth in assay [7] is 92.9%; in assay [8] it was 91.1%; in assay [9], 102%; in [10], 92.6%; in assay [11] it was 87.2%; in assay [12], 90.2%. Also, the growth in [13] was 103%; in assay [14], 105%; in assay [15], 88%; in [16] it was 73.8%; in assay [17], 87.8%; in assay [18], 97.3%.

`Cc1ccc(C2=Nc3c(N)ncnc3NC(c3ccc4c(c3)OCO4)C2)cc1` (stereo unspecified): the growth in assay [1] is 15.8%; in [2], 40.1%; in assay [3] it was 81%; in assay [4], 74.6%; in assay [5], 87.6%; in [6], 78.3%. In addition, the growth in assay [7] is 32%; in [8], 37.8%; in [9], 78%; in [10], 17.8%; in [11], 70.5%; in [12], 61.4%. The growth is -34.5% (active) in [13]; 18.3% in assay [14]; 25.9% in [15]; 47% in assay [16]; 2.97% (active) in [17]; 35.3% in [18].

For the compound `O=C(Cn1c2c(c3ccccc31)CCCC2)Nc1ccc(-c2nc3ccccc3s2)cc1`, the growth in [1] is 88.8%; in [2], 116%; in assay [3] it was 107%; in assay [4], 99.5%; in [5], 104%; in [6] it was 114%. Also, the growth in assay [7] was 83.8%; in assay [8], 110%; in assay [9], 112%; in assay [10] it was 109%; in assay [11] it was 80.1%; in assay [12], 115%. Moreover, the growth is 104% in [13]; 109% in assay [14]; 30.8% in assay [15]; 125% in assay [16]; 108% in assay [17]; 101% in assay [18].

As for `N#C/C(=C\c1ccc(-c2ccc(Cl)cc2)o1)C(=O)Nc1ncc(Cc2ccc(Cl)cc2)s1`, the growth in [1] was 8.8% (active); in assay [2], 85.2%; in assay [3], 8.41% (active); in assay [4] it was 29.7%; in [5] it was -56.9% (active); in assay [6], 58.9%. Further, the growth is 28.3% in [7]; -49.8% (active) in [8]; 25.6% in [9]; 26.2% in [10]; 14.3% in assay [11]; 58.2% in [12]. In addition, the growth is 21.2% in [13]; 13.7% in assay [14]; 45.9% in assay [15]; 3.14% (active) in assay [16]; 77.5% in assay [17]; 36.8% in assay [18].

On to `CCOC(=O)C(=Cc1cccc(Br)c1)C(=O)OCC`, for which the growth in assay [1] was 3.67% (active); in [2], 12.9%; in [3], 29.5%; in assay [4], 42.9%; in [5], 48.2%; in assay [6] it was 86.2%. Further, the growth is 47.8% in assay [7]; 15.6% in assay [8]; 25.6% in assay [9]; 11.7% in [10]; 1.63% (active) in assay [11]; 28% in [12]. Moreover, the growth in assay [13] is 23.7%; in assay [14], 25.9%; in [15] it was 11%; in assay [16] it was 14%; in [17], 101%; in assay [18], 11.9%.

For `CCN1C(=O)N(CC)C2C1NN=c1s/c(=C\c3ccc(Cl)cc3Cl)c(=O)n12` (stereo unspecified), the growth in assay [1] was 12.3%; in assay [2] it was 16.5%; in [3] it was 10.8%; in [4], 28.2%; in assay [5] it was 46.1%; in assay [6], 29.2%. The growth in assay [7] was 13.4%; in assay [8], -43.3% (active); in assay [9], 15.8%; in assay [10], 5.65% (active); in assay [11], 58.8%; in assay [12], 15.9%. In addition, the growth is -24.8% (active) in assay [13]; 20.5% in [14]; 14% in [15]; 9.71% (active) in assay [16]; 7.2% (active) in assay [17]; 7.47% (active) in assay [18].

Turning to `Cc1cc2c([nH]1)CSc1cc(S(=O)(=O)c3ccccc3)c(=O)[nH]c1-2`, the growth is 12.8% [100 µM] in assay [1]; 21.3% [100 µM] in assay [2]; 24.3% [100 µM] in assay [3]; 69.9% [100 µM] in assay [4]; 43.1% [100 µM] in [5]; 22% [100 µM] in [6]. Besides, the growth was 42.6% [100 µM] in [7]; -15.6% [100 µM] (active) in [8]; 47.5% [100 µM] in assay [9]; 15.7% [100 µM] in assay [10]; 4.92% [100 µM] (active) in assay [11]; -12.2% [100 µM] (active) in [12]. Besides, the growth is 10.6% [100 µM] in assay [13]; 23.8% [100 µM] in assay [14]; -0.665% [100 µM] (active) in assay [15]; 1.35% [100 µM] (active) in assay [16]; 12.4% [100 µM] in assay [17]; -37.2% [100 µM] (active) in assay [18].
